Where “and” joins values, the source holds several entries; their conditions need not be identical. Equal entries are not always repeated. Some structures have more than one record in an assay (separate samples or runs), and their calls can disagree. Calls of active or inactive are those of the source. The calls were made as follows: active = hit-call score of the fitted dose curve at least 0.9, where 1 is the maximum; inactive = score below 0.9.

Read-out in this assay: Human Leukocyte Antigen - DR isotype (HLADR), HLA-DRA (gene 3122)
Put plainly: BSK_BE3C_HLADR: BioMAP Diversity Plus: BE3C Assay for Human Leukocyte Antigen - DR isotype (HLADR) Biomarker Activity (AID 2283032). To be noted: primary human bronchial epithelial cells; actives raise or lower the signal. As to the method:
BSK_BE3C is a cell-based, multiplexed-readout assay that uses bronchial epithelial cell, a human lung primary cell, with measurements taken at 24 hours after chemical dosing in a 96-well plate.BSK_BE3C_HLADR is an assay component measured in the BSK_BE3C assay. It measures HLA-DR antibody related to regulation of gene expression using ELISA technology.Data from the assay component BSK_BE3C_HLADR was analyzed into 1 assay endpoint. This assay endpoint, BSK_BE3C_HLADR, was analyzed with bidirectional fitting relative to DMSO as the negative control and baseline of activity. Using a type of binding reporter, gain or loss-of-signal activity can be used to understand changes in the signaling as they relate to the gene HLA-DRA. Furthermore, this assay endpoint can be referred to as a primary readout, because this assay has produced multiple assay endpoints where this one serves a signaling function. To generalize the intended target to other relatable targets, this assay endpoint is annotated to the cell adhesion molecules intended target family, where the subfamily is MHC Class II.
The levels of cell surface (or secreted, indicated by the prefix "s") biomarker endpoints were measured by ELISA. Overt cytotoxicity to cells in confluent adherent cultures (all systems other than the BT system) was assessed by measuring total protein levels using sulforhodamine B (SRB) staining in parallel cultures at the time of biomarker measurements, indicated as SRB endpoints. For proliferation assays for adherent cell types, individual cell types are cultured at sub-confluence and relative cell numbers quantified by SRB staining at time points optimized for each system (48 h: 3C and CASM3C systems; 72 h: BT and HDF3CGF systems; 96 h: SAg system). SRB was performed by staining cells with 0.1% SRB after fixation with 10% TCA and reading wells at 560 nm.Viability and proliferation of PBMC (T cells) was quantified by Alamar Blue reduction for the SAg and BT systems. For PBMC viability (referred to as PBMC Cytotoxicity within the assay endpoint names), cells were plated (75,000/well in a 96-well plate) and then chemical samples added for 1 h before addition of activators, SEB and TSST-1 (20 ng/mL final concentration each). Cells were incubated for 90 h. Then, Alamar Blue (20 uL/well) (Invitrogen, Cat DAL1100) was added for 6 h, and the plates were read with a fluorescence microplate reader at 546/580 nm (excitation/emission). For PBMC proliferation, cells were plated and activated as above but incubated for only 16 h prior to addition of Alamar Blue. Plates were read after 6 h.
In the case of `OCCC(F)(F)C(F)(F)C(F)(F)C(F)(F)C(F)(F)C(F)(F)C(F)(F)C(F)(F)F`, the result was inactive; the AC50 (commonly the concentration giving half of the maximal activity seen) is 18.3 µM (active) and 24.1 µM (active).

With `C=C(C)C(=O)OCCC(F)(F)C(F)(F)C(F)(F)C(F)(F)C(F)(F)C(F)(F)F`, the result was inactive. Still for that read-out and setting: for `CCCCC(CC)COC(=O)CCCCC(=O)OCC(CC)CCCC` (stereo not given) the value was “inactive”.

Consider `CC(C)(C)CC(C)(C)c1ccc(O)c(-n2nc3ccccc3n2)c1`, for which the outcome was inactive.

`CCC(=C(c1ccc(O)cc1)c1ccc(OCCN(C)C)cc1)c1ccccc1`: the AC50 was 8.64 µM (active). As to `Oc1cccc(O)c1`, the outcome was inactive. `CCOC(=O)CC(O)(CC(=O)OCC)C(=O)OCC`: the outcome was inactive.

On to `COCC(C)OCC(C)O` (stereo not given), for which the result was inactive.

Turning to `CC[C@H](c1ccc(O)cc1)[C@@H](CC)c1ccc(O)cc1`, the AC50 is 19.1 µM (active). As for `O=C(O)c1ccccc1C(c1ccc(O)cc1)c1ccc(O)cc1`, the AC50 was 31.6 µM (active). The same measure, in the same setting: then `O=C(O)Cc1cc(I)c(Oc2cc(I)c(O)c(I)c2)c(I)c1`, with 5.22 µM (active). Regarding `CC(O)CO` (stereo not given), the outcome was inactive. Still for that read-out and setting: for `c1ccc2c(c1)ccc1ccccc12` the value was “inactive”; for `CCCCCCCCCCCCCCCS(=O)(=O)Oc1ccccc1`, “inactive”. Turning to `CCCOc1sc(C(=O)N2CCC(c3cc(CN)ccc3F)CC2)c(C)c1Br`, the AC50 was 7.9 µM (active). With `C#C[C@]1(O)CC[C@H]2[C@@H]3CCC4=CC(=O)CC[C@@H]4[C@H]3CC[C@@]21C`, the outcome was inactive.

In the case of `CC#C[C@]1(O)CC[C@H]2[C@@H]3CCC4=CC(=O)CCC4=C3[C@@H](c3ccc(N(C)C)cc3)C[C@@]21C`, the outcome was inactive.

As to `CN1CCC[C@H]1c1cccnc1`, the outcome was inactive. The same measure, in the same setting: then `CCCCCCCCOC(=O)CCCCCCCCC(=O)OCCCCCCCC`, with “inactive”; and `CC(=O)CC(C)(C)O`, with “inactive”. On the same count and under the same terms, for `CCCCCCC(=O)O` the value was “inactive”. On the same count and under the same terms, for `NCC(F)(F)C(F)(F)C(F)(F)C(F)(F)C(F)(F)C(F)(F)C(F)(F)F` the value was “inactive”; for `Nc1cccc2c(N)cccc12`, “inactive”.

Regarding `Cc1cc(CCN2CCN(c3nsc4ccccc34)CC2)cc2c1NC(=O)CC2(C)C`, the AC50 is 28.9 µM (active). Same read-out and setting: for `Oc1cc2ccccc2c2ccccc12` the value was 13.8 µM (active).

In the case of `COc1ccc([N+](=O)[O-])cc1N`, the outcome was inactive. As to `O=[N+]([O-])c1ccc(O)cc1`, the result was inactive.

Consider `CCc1nn(C2CCCCC2)c2cc(C3(C#N)CCC(C(=O)O)CC3)ccc12` (stereo not given), for which the AC50 is 31 µM (active). With `CC[C@H](C)[C@@H](C(=O)O)n1sc2ccccc2c1=O`, the outcome was inactive. On the same count and under the same terms, then `CCc1ccc(CCOc2ccc(CC3SC(=O)NC3=O)cc2)nc1` (stereo not given), with “inactive”; and `N#C[C@@H]1CC(F)(F)CN1C(=O)CNC1CC2CCC(C1)N2c1ncccn1` (stereo not given in full), with “inactive”; and `CC(C)(C)c1cc(C(C)(C)C)c(O)c(C(C)(C)C)c1`, with “inactive”. As for `OC1CCCCC1`, the outcome was inactive. Take `CCN(CC)CCNc1ccc(CNC=O)c2sc3ccc(OC)cc3c(=O)c12`: the concentration at half-maximal activity (AC50) was 11 µM (active). For the compound `c1ccc2cc3c(ccc4ccccc43)cc2c1`, the result was inactive. The same measure, in the same setting: for `CCCOC(=O)c1ccc(O)cc1` the value was “inactive”; for `c1ccc2c(c1)Cc1ccccc1-2`, “inactive”. In the case of `CN1CCN(c2ccccc2/C=C2\SCCN(c3ccc(Cl)c(Cl)c3)C2=O)CC1`, the AC50 was 25.7 µM (active).

Take `NC(=O)N(O)[C@@H]1C=C[C@H](Oc2cccc(Oc3ccc(F)cc3)c2)C1`: the result was inactive.
